Some test systems named below: DU-145 prostate; K-562 leukemia; MALME-3M melanoma; MDA-MB-231 breast; RXF 393 renal; SF-268 CNS; SF-295 CNS; UACC-257 melanoma; M14 melanoma; HCT-15 colon; HT29 colon; SNB-75 CNS; SNB-19 CNS; U251 CNS; PC-3 prostate; SK-MEL-5 melanoma; UACC-62 melanoma; LOX IMVI melanoma; SK-MEL-28 melanoma.
Assay in all cases: NCI-60 one-dose screen, 48 h (100 = growth as untreated, 0 = no growth, -100 = all killed)
What all share (details): 10 µM unless noted

Each structure is given as a SMILES string. The panel holds about 83,000 compounds, 20% with a hit somewhere; the sample as a whole holds those more often.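 For each line, cells grew in 96-well plates with the test compound present at a single concentration for 48 hours.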 Unmarked numbers belong to inactive results. Calls of active or inactive are those of the source. The calls were made as follows: active = growth percent below 10; inactive = the rest.

For the compound `O=C(O)c1ccc(=O)[nH]n1`, the growth in the assay with DU-145 prostate was 135%; in the assay with K-562 leukemia, 102%; in the assay on MALME-3M melanoma, 120%; in the assay with MDA-MB-231 breast it was 103%; in the assay with RXF 393 renal, 122%; in the assay with SF-268 CNS it was 125%. The growth in the assay with SF-295 CNS is 109%; with UACC-257 melanoma it was 105%; in the assay on M14 melanoma, 107%; in the assay with HCT-15 colon it was 101%; in the assay with HT29 colon, 123%; with SNB-75 CNS, 98.4%. Further, the growth is 102% in the assay on SNB-19 CNS; 109% in the assay on U251 CNS; 103% in the assay with PC-3 prostate; 110% with SK-MEL-5 melanoma; 98.2% in the assay on UACC-62 melanoma; 96.2% in the assay on LOX IMVI melanoma. Further, the growth with SK-MEL-28 melanoma was 109%.

For the compound `C[C@@H]1CCC2=C(CCC[C@]2(C)C(=O)O)[C@@]1(C)CCc1ccoc1`, the growth was 108% in the assay with DU-145 prostate; 116% in the assay on K-562 leukemia; 110% in the assay with MALME-3M melanoma; 90% in the assay on MDA-MB-231 breast; 105% with RXF 393 renal; 95.1% with SF-268 CNS. Also, the growth is 102% in the assay on SF-295 CNS; 82.9% with UACC-257 melanoma; 103% in the assay with M14 melanoma; 102% in the assay with HCT-15 colon; 86.9% in the assay on HT29 colon; 95.7% with SNB-75 CNS. Moreover, the growth is 92.9% in the assay with SNB-19 CNS; 85.4% in the assay on U251 CNS; 87.4% in the assay with PC-3 prostate; 95.4% with SK-MEL-5 melanoma; 85.3% with UACC-62 melanoma; 98.4% in the assay with LOX IMVI melanoma. Also, the growth in the assay with SK-MEL-28 melanoma was 115%.

Turning to `COc1cc(-c2c3c(nc4c2c(C)nn4-c2ccccc2)-c2ccccc2C(=O)C3=O)cc(OC)c1OC`, the growth in the assay on DU-145 prostate is 92.2%; with K-562 leukemia it was 76.9%; in the assay with MALME-3M melanoma, 72.4%; with MDA-MB-231 breast, 70.9%; with RXF 393 renal, 83.3%; with SF-268 CNS, 78.9%. The growth in the assay on SF-295 CNS was 107%; in the assay on UACC-257 melanoma it was 64.1%; with M14 melanoma, 90%; in the assay on HCT-15 colon it was 85.6%; with HT29 colon, 44.7%; with SNB-75 CNS, 138%. Moreover, the growth was 101% in the assay on SNB-19 CNS; 86.7% in the assay on U251 CNS; 53.1% with PC-3 prostate; 70.5% in the assay on SK-MEL-5 melanoma; 86.7% in the assay with UACC-62 melanoma; 35.7% with LOX IMVI melanoma. In addition, the growth in the assay on SK-MEL-28 melanoma is 95%.

For `CCOC(=O)/C=C/C(=O)[C@H](CC(C)C)NC(=O)[C@H](Cc1ccccc1)NC(=O)OCc1ccccc1`, the growth with DU-145 prostate was 68.3%; in the assay with K-562 leukemia it was 5.9% (active); in the assay with MALME-3M melanoma, 103%; in the assay on MDA-MB-231 breast, 63.5%; in the assay on RXF 393 renal it was 26.8%; with SF-268 CNS, 84.8%. In addition, the growth in the assay with SF-295 CNS is 99.7%; with UACC-257 melanoma, 70.7%; with M14 melanoma, 65.6%; in the assay with HCT-15 colon, 15.5%; in the assay with HT29 colon it was 57.9%; in the assay with SNB-75 CNS, 69.2%. In addition, the growth with SNB-19 CNS is 93.7%; in the assay on U251 CNS it was 50.8%; in the assay with PC-3 prostate, 68.3%; with SK-MEL-5 melanoma, 97.5%; with UACC-62 melanoma, 14.4%; with LOX IMVI melanoma, -82.9% (active). Moreover, in the assay with SK-MEL-28 melanoma, the growth was 34.7%.

Regarding `C[C@]12C[C@@H](c3ccoc3)OC(=O)[C@@H]1CC[C@]1(C)[C@@H]2CC[C@@H](O)[C@]1(C)O`, the growth in the assay with DU-145 prostate is 73%; in the assay on K-562 leukemia, 39.8%; in the assay on MALME-3M melanoma, 81.6%; in the assay on MDA-MB-231 breast, 74.6%; in the assay with RXF 393 renal it was 102%; in the assay on SF-268 CNS it was 106%. Besides, the growth was 51.7% with SF-295 CNS; 83% in the assay on UACC-257 melanoma; 82.4% in the assay on M14 melanoma; 85.4% in the assay on HCT-15 colon; 68.3% in the assay with HT29 colon; 62.3% in the assay on SNB-75 CNS. Also, the growth with SNB-19 CNS is 76.5%; with U251 CNS it was 66.5%; in the assay with PC-3 prostate, 60.5%; in the assay with SK-MEL-5 melanoma it was 76.2%; with UACC-62 melanoma, 76.1%; in the assay on LOX IMVI melanoma, 70.5%. In addition, the growth with SK-MEL-28 melanoma was 94.1%.

As to `c1ccc(-c2nc(N3CCOCC3)c3c4c(sc3n2)CCCCC4)nc1`, the growth in the assay with DU-145 prostate was 71.5%; with K-562 leukemia, 58%; in the assay with MALME-3M melanoma it was 32.6%; with MDA-MB-231 breast it was 60.4%; in the assay with RXF 393 renal it was 55.4%; in the assay with SF-268 CNS, 65.5%. The growth is 49.2% with SF-295 CNS; 75.7% with UACC-257 melanoma; 67.6% with M14 melanoma; 59.5% with HCT-15 colon; 54.5% in the assay on HT29 colon; 45.9% in the assay with SNB-75 CNS. The growth with SNB-19 CNS was 62.5%; with U251 CNS it was 59.9%; with PC-3 prostate, 41.7%; with SK-MEL-5 melanoma, 23.4%; in the assay with UACC-62 melanoma, 56.1%; in the assay with LOX IMVI melanoma, 83.2%. Moreover, the growth in the assay with SK-MEL-28 melanoma was 61.8%.

With `CCCC(=O)Oc1ccc(/C(=C(/CC)Cc2ccccc2)c2ccc(OCCN3CCCC3)cc2)cc1`, the growth in the assay with DU-145 prostate is 87%; in the assay on K-562 leukemia, 2.42% (active); in the assay with MALME-3M melanoma it was 91.4%; in the assay with MDA-MB-231 breast, 78.2%; in the assay with RXF 393 renal, 68.2%; with SF-268 CNS it was 67.4%. The growth in the assay with SF-295 CNS was 100%; in the assay on UACC-257 melanoma, 87.6%; in the assay with M14 melanoma it was 63.9%; with HCT-15 colon, 41.8%; with HT29 colon, 16.5%; in the assay with SNB-75 CNS it was 62.5%. Moreover, the growth was 94.2% with SNB-19 CNS; 49% in the assay with U251 CNS; 70% in the assay on PC-3 prostate; 66.2% in the assay on SK-MEL-5 melanoma; 23.7% in the assay with UACC-62 melanoma; 25.2% in the assay on LOX IMVI melanoma. The growth in the assay on SK-MEL-28 melanoma is -19.8% (active).

For the compound `CCOC(=O)c1c2c(n3ccc(NC(=O)CCN4CCOCC4)cc13)C(=O)c1ncccc1C2=O`, the growth is 45.8% with DU-145 prostate; 19.8% in the assay with K-562 leukemia; 42.6% in the assay with MALME-3M melanoma; 26% in the assay on MDA-MB-231 breast; 63% in the assay on RXF 393 renal; 39% with SF-268 CNS. The growth was 49.3% with SF-295 CNS; 32% in the assay on UACC-257 melanoma; 24.6% with M14 melanoma; 33.9% with HCT-15 colon; 32.7% with HT29 colon; 52.7% with SNB-75 CNS. For the same compound, the growth is 54.6% with SNB-19 CNS; 41.5% in the assay on U251 CNS; 51% in the assay on PC-3 prostate; 42.3% in the assay on SK-MEL-5 melanoma; 27.7% with UACC-62 melanoma; 15% in the assay on LOX IMVI melanoma. In the assay with SK-MEL-28 melanoma, the growth was 77.8%.
